Screens (PubChem)
Only some compounds are listed: those with a hit (about 1.7% of all), similar ones and a draw of the others.
ARNT-TACC3 inh: ARNT/TACC3 interaction disruption. Q9Y6A5. hit rate 0.66% among 390,000. AlphaScreen His-ARNT PAS-B/GST-TACC3 binding, luminescence; TACC3 fragment carries E629A point mutation. inhibition, % at 9.99 µM;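 active = mean inhibition of replicates at least 50% and at least half of replicates each reaching 50%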;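 note: 0% = complete ARNT plus TACC3 wells and 100% = ARNT alone without TACC3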
aDG glyco act: alpha-DG glycosylation activation; Pro5-aDG cells, alpha-DG glycosylation AlphaScreen (IIH6); 0% Pro5, 100% B10-LARGE cell signal; activation, % at 10 µM; hit rate 0.22% among 360,000; AID 624168;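 active = activation of at least 8% versus controls, or a plate z-score of at least 8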;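 note: Pro5 are CHO cells carrying HIG-tagged alpha-DG that lacks glycosylation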
H9c2 protect: protects H9c2 cardiomyocytes from peroxide injury | H2O2 injury protection, ATPLite, 2 h | protection from H2O2 cell death, % at 20 µM | hit rate 0.63% among 360,000;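 active = compounds giving at least 50% protection of heart cells from peroxide-induced death in the single-dose screen, raw or plate-pattern-corrected value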;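 note: 0% = DMSO wells with peroxide and 100% = DMSO wells without peroxide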
Vif inh: HIV Vif inhibition; HEK293T cells, Vif self-association by quenched fluorescence, imaging, 24 h; AID 602346; hit rate 0.35% among 340,000; inhibition, % at 7.49 µM; in the data active = inhibition above about 50%, passing the limit was not always enough
N-glyco inh: N-linked glycosylation inhibition. D54 ERlucT glycosylation luciferase reporter, 24 h; percent of 100 nM tunicamycin response. hit rate 0.23% among 360,000. reporter increase, % at 12.5 µM;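 active = mean luciferase reporter signal, scaled so untreated is 0 and the glycosylation-blocking control 100, at or above a set limit in every replicate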;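 note: luciferase carries N-glycosylation sites so blocking glycosylation raises the light; 0% = median of neutral control wells and 100% = median of 100 nM tunicamycin wells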
aDG conf: confirmation of alpha dystroglycan glycosylation activators. Pro5-aDG cells, alpha-DG glycosylation, IIH6 AlphaLISA; scaled to LARGE-overexpressing B10 cells as 100%. AID 651671. shares compounds with aDG glyco act. activation, % at 10 µM (by protocol). hit rate 17% among 600;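 active = activation of at least 7% in one or more replicates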;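 note: cells exposed to compound for two days before detection; 0% = DMSO-treated Pro5 cells and 100% = DMSO-treated B10-LARGE cells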
* = called active by the depositor; i = inactive; . = no result shown.

SMILES | ARNT-TACC3 inh | aDG glyco act | H9c2 protect | Vif inh | N-glyco inh | aDG conf
CCS(=O)(=O)N1CCCC(C(=O)c2ccc(OC)cc2C)C1 (configuration not stated) | -1.5 | 24.6* | -10.8 | 4.9 | -1.7 | -0.1
COc1ccccc1C(=O)Nc1ccc2c(c1)CCCN2C(=O)c1cccs1 | 5.1 | -0.1 | 12.8 | -5.6 | -5.5 | .
COC(=O)C1SCC2C(=O)N(Cc3ccc(F)cc3)CC(=O)N21 (configuration not stated) | 3.2 | -0.2 | 0.5 | -9.6 | -0.1 | .
O=C(c1cc(COc2ccc3ncccc3c2)on1)N1CCC[C@H]1CO | -5.8 | 5.5* | -20.6 | . | . | 0.4
O=C(OCc1ccccc1)N1CCC2CC1c1cc(N3CCCCC3)ccc12 (configuration not stated) | . | 5.9* | -17.6 | -3.7 | -0.6 | -1.1
COc1ccccc1-c1cc(C(F)(F)F)nc(S(=O)(=O)CCCC(=O)Nc2cccnc2Cl)n1 | -3.8 | -0.2 | -18.9 | 29.2 | -5.6 | .
CN1CCc2c(sc(NC(=O)c3ccc(S(=O)(=O)N4CCCC4)cc3)c2C(N)=O)C1 | -9.3 | 13.7* | 10.4 | i | 0.6 | 1.8
C[C@@H]1CN([C@@H](C)CO)C(=O)c2cccc(NS(=O)(=O)c3ccc(F)cc3)c2O[C@@H]1CN(C)Cc1ccc(Cl)c(Cl)c1 | -2.3 | . | . | . | . | .
Cc1cc(C)cc(N=Cc2[nH]c3ccc(Br)c(Cl)c3c2O)c1 | 2.0 | 5.9* | -13.5 | -1.9 | 3.1 | -1.0
COCC(=O)Nc1ccc2c(c1)OC[C@H](C)N(C(=O)c1cccnc1)C[C@H](C)[C@@H](OC)CN(C)C2=O | -7.5 | . | . | . | . | .
COC(CNC(=O)C1CCCN(S(=O)(=O)c2ccc3c(c2)oc(=O)n3C)C1)OC (configuration not stated) | -1.1 | -0.1 | 2.5 | 8.6 | 3.0 | .
O=c1oc2ccccc2cc1-c1nc(-c2cccs2)cs1 | -3.6 | -0.2 | 15.5 | -1.6 | -1.1 | .
CCOC(=O)C1CCN(Cc2cc(C(C)C)c(O)c(C(C)C)c2)CC1 | 0.1 | 6.4* | -15.7 | 4.5 | -1.6 | 1.1
CC(C)NC(=O)Nc1ccc2c(c1)C(=O)N([C@H](C)CO)C[C@@H](C)[C@H](CN(C)Cc1ccc(C(=O)O)cc1)OCCCC[C@@H](C)O2 | -5.9 | . | . | . | . | .
COc1ccc(C(=O)c2sc(Nc3ccccc3)nc2N)cc1 | -5.1 | -0.3 | -9.7 | -1.3 | 24.9 | .
CC(C)n1cc(CN2CCCC(C(=O)Nc3cccc(-c4cc5ccccc5[nH]4)c3)C2)cn1 (configuration not stated) | . | 8.8* | 1.9 | -6.6 | 0.0 | 5.3*
COc1ccccc1C(=O)Nc1ccc2c(c1)CCCN2C(=O)c1ccccc1 | -0.8 | 9.6* | 4.2 | 1.5 | -2.2 | -0.2
CN1CCN(c2ccc(S(=O)(=O)N3CCCCC3)cc2NC(=O)/C=C/c2ccc(OC(F)F)cc2)CC1 | . | 7.5* | 13.1 | 1.7 | -6.2 | 17.3*
C(=N\c1nc2ccccc2n1CCN1CCCCC1)/c1ccc2c(c1)OCO2 | 1.2 | 7.8* | 6.4 | -9.7 | -1.5 | 1.5
COc1ccc(S(=O)(=O)Nc2ccc3c(c2)C(=O)N([C@@H](C)CO)C[C@@H](C)[C@H](CN(C)S(=O)(=O)c2cn(C)cn2)OCCCC[C@@H](C)O3)cc1 | -5.1 | . | . | . | . | .
O=C(N/N=C\c1ccc(-c2ccc([N+](=O)[O-])cc2)o1)c1ccc2c(c1)OCO2 | -3.5 | 0.0 | 7.7 | -2.9 | -0.4 | .
C[C@@H]1CN([C@@H](C)CO)C(=O)Cc2cc(NS(C)(=O)=O)ccc2O[C@H]1CN(C)S(=O)(=O)c1cn(C)cn1 | 14.3 | . | . | . | . | .
C[C@@H](O)C#Cc1ccc([C@H]2[C@@H](CO)N3CCCCN(C(=O)Nc4ccccc4)C[C@@H]23)cc1 | -0.6 | . | . | . | . | .
C[C@@H]1CN([C@@H](C)CO)C(=O)c2cccc(NS(=O)(=O)c3ccc(Cl)cc3)c2O[C@H]1CN(C)S(=O)(=O)c1ccc(F)cc1 | -7.6 | . | . | . | . | .
O=C(NCc1cccnc1)NC1(c2ccccc2)CC1 | 21.3 | 10.1* | 0.8 | . | 0.2 | -0.1
SMILES | ARNT-TACC3 inh | aDG glyco act | H9c2 protect | Vif inh | N-glyco inh | aDG conf
O=c1cccccc1NCc1ccccc1 | 2.7 | -0.3 | 11.5 | -2.9 | 1.3 | .
CC1(NC(=O)Nc2cc([N+](=O)[O-])ccc2O)CCS(=O)(=O)C1 (configuration not stated) | -4.6 | 6.9* | -0.8 | 5.7 | -1.1 | 0.2
C[C@@]12C(=O)Nc3ccc(Cl)cc3C(=O)N1[C@H]1c3cc(Cl)ccc3OC[C@@H]1[C@@H]2c1ccccc1 | -2.3 | 0.0 | -2.2 | 0.6 | 17.2 | .
Cc1ccc(NS(=O)(=O)c2ccc(C(=O)NC3CCN(Cc4ccccc4)CC3)cc2)cc1 | 8.2 | 13.4* | -14.7 | -31.8 | 0.4 | 4.8*
O=C(CCN1C(=O)c2ccccc2C1=O)NCc1ccc(Cl)cc1 | 1.1 | 2.7* | 1.2 | 22.0 | 0.0 | 0.4
O=C(NC(=S)NCc1cccnc1)c1cc(Br)ccc1Cl | 24.4 | 3.5* | 7.2 | . | . | 0.9
COc1ccc(NC(C)C(=O)N/N=C/c2ccc([N+](=O)[O-])s2)cc1 (configuration not stated) | 6.8 | 9.7* | -4.5 | -3.1 | 1.9 | 3.4
C[C@H](CO)N1C[C@H](C)[C@@H](CN(C)S(=O)(=O)c2ccccc2)OCCCC[C@H](C)Oc2ccc(NC(=O)CCC(F)(F)F)cc2C1=O | -5.6 | 3.4* | -2.6 | -0.7 | -1.9 | -0.2
NC(=S)c1cc2ccc(O)cc2oc1=O | 2.6 | -0.5 | 8.7 | 14.6 | -0.8 | .
C[C@H]1CN([C@@H](C)CO)C(=O)Cc2cc(NC(=O)CCC(F)(F)F)ccc2O[C@H]1CN(C)Cc1ccc(-c2ccccc2)cc1 | -3.2 | 5.7* | -2.0 | -6.5 | -2.4 | 0.4
Cc1noc(C)c1S(=O)(=O)Nc1ccc2c(c1)CC(=O)N([C@H](C)CO)C[C@H](C)[C@H](CN(C)Cc1ccc3c(c1)OCO3)O2 | 8.2 | . | . | . | . | .
CO[C@@H]1CN(C)C(=O)c2cc(NS(=O)(=O)c3ccc(Cl)cc3)ccc2OC[C@@H](C)N(C(=O)Cc2cccnc2)C[C@H]1C | -8.3 | . | . | . | . | .
CN(C)C(=O)c1ccc(-c2ccc3c(c2)[C@H]2[C@H](CCN2C(=O)c2cnccn2)[C@H](CO)N3)cc1 | 2.0 | . | . | . | . | .
Cn1c(Br)nc2c1c(=O)n(Cc1ccccc1)c(=O)n2C | -7.2 | 2.4* | 7.3 | 8.8 | -1.3 | 0.7
C[C@H](NC(=O)[C@H]1[C@H](CO)[C@H]2Cn3c(cccc3=O)[C@H]2N1S(C)(=O)=O)c1ccccc1 | -0.2 | . | . | . | . | .
O=C(C1CCC1)N1C[C@H]2[C@@H](c3ccccc31)[C@@H](CO)N2C(=O)c1ccccc1 | 5.5 | . | . | . | . | .
CC(C)NC(=O)N(C)C[C@H]1Oc2ccc(NC(=O)Cc3ccccc3)cc2C(=O)N([C@H](C)CO)C[C@@H]1C | -12.1 | 9.5* | -4.0 | 0.9 | -0.3 | -0.9
CO[C@@H]1CN(C)C(=O)c2cc(NC(=O)c3ccccc3F)ccc2OC[C@H](C)N(CC2CC2)C[C@H]1C | -9.2 | . | . | . | . | .
CCOC(=O)N1CCN(C(=O)c2cc(COc3ccc4ncccc4c3)on2)CC1 | . | 7.8* | -23.0 | -28.6 | 1.1 | 1.2
CC(C)(C)c1nnc(NC(=O)Nc2ccc(Cl)cc2)s1 | . | 2.2* | -11.1 | -16.9 | -2.7 | 0.0
